# Results as given in PubChem BioAssay (NCATS).
# Records with an inconclusive call do not appear. A call without a number means that no potency is given here. Calls of active or inactive are those of the source. Unless noted, the call rests on the fitted dose curve; in most records, active means well fitted curve in the direction sought with a large enough effect; inconclusive means small, poorly fitted or top-dose-only effect, or another doubt; inactive means no such curve, though single readings can be large; an effect the other way counts as inactive or inconclusive.
# Experiments:
# [1] = molecular target: Cytochrome P450 1A2 (Homo sapiens) (UniProt P05177); experiment: p450-cyp1a2 (AID 410; calls by dose curve; further: potency means the concentration at half of the fitted maximal effect)
# Method in brief: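 20nM CYP1A2 with 100uM Luciferin-ME (at Km) in 100mM KPO4; compound preincubated 10 min, NADPH regeneration added, 60 min at room temperature. Luciferin quantified by luminescence after detection reagent; normalized to 57 uM furafylline.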
# [2] = NFAT Signaling Pathway (AID 444; active means well fitted curve in either direction with a large enough effect, not every such curve was filed as active;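 further: carbachol stimulus at about its EC50 of 1 µM final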); details: Jurkat NFAT-bla M1, carbachol, beta-lactamase ratio, 5 h; at 7.69 µM (top of the series) unless noted
# Method in brief: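 Jurkat cells carrying an NFAT-driven β-lactamase reporter and co-transfected muscarinic M1 receptor were treated with compound plus carbachol (1 uM final, an EC50 level) for 5 h at 37 °C. CCF4 loading followed for 1 h at RT; 460/530 nm ratio gave %activity.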
# [3] = Stat Signaling Pathway (AID 446; active means well fitted curve in either direction with a large enough effect, not every such curve was filed as active;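 further: ME-180 cervical cancer cells given 40 pM IL-6 alongside compound; SIE-controlled beta-lactamase reporter measured as 460/530 nm FRET emission ratio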); details: ME-180 SIE beta-lactamase reporter, IL-6 stimulated, 5 h; at 7.69 µM (top of the series) unless noted
# Method in brief: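 ME-180 SIE-bla cells; overnight plating; cpd + IL-6 40 pM, 5 h, 37 C; LiveBLAzer 2.5 h RT; 460/530 nm emission ratio. Normalized to 300 pM IL-6 and 125 nM JAK inhibitor controls.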
# [4] = molecular target: Glucocorticoid receptor (Homo sapiens) (UniProt P04150); experiment: GR-GFP Redistribution (AID 450;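 active means compounds whose dose series gives a full or clear partial fitted curve of increased nuclear translocation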; further: potency means the concentration at half of the fitted maximal effect); details: U2OS GR-GFP nuclear translocation, laser cytometry, 2 h
# [5] = molecular target: Glucocorticoid receptor (Homo sapiens) (UniProt P04150); experiment: GR-EFC Redistribution (AID 451; calls by dose curve; further: potency means the concentration at half of the fitted maximal effect); details: CHO-K1 GR-EFC translocation, beta-gal luminescence, 2 h
# Method in brief: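 CHO-K1 cells stably expressing nuclear-localized β-gal enzyme acceptor and GR fused C-terminally to the enzyme donor fragment; ligand-driven nuclear translocation restores β-gal by complementation. Compounds titrated up to 46 uM final, 2 h at 37 °C; luminescence read.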
# [6] = molecular target: Mitogen-activated protein kinase 10 (Mus musculus) (UniProt Q61831); experiment: JNK3 AlphaScreen Assay (AID 530; active means well fitted curve in either direction with a large enough effect, not every such curve was filed as active;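 further: kinase came from lysate of stimulated human HepG2 cells; signal reports phosphorylation of biotinylated GST-cJun 1-79 at Ser73 with 10 µM ATP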)
# Method in brief: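 Inhibitors reduce antibody binding to phosphorylated biotin-cJun, lowering AlphaScreen luminescence. Lysates from HepG2 cells pre-activated by IL-1beta plus TNF-alpha supplied JNK3; compounds were titrated.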
# [7] = molecular target: Cytochrome P450 3A4 (Homo sapiens) (UniProt P08684); experiment: qHTS Assay for Inhibitors and Substrates of Cytochrome P450 3A4 (AID 884); further: potency means the concentration at half of the fitted maximal effect; nearly all actives have a fitted effect of over 50% in size
# Method in brief: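 20 nM human CYP3A4 with 25 uM Luciferin-PPXE (at KM) in 200 mM KPO4, preincubated 10 min with compound; NADPH regeneration started a 60 min RT reaction. Luciferin detected by luminescence, normalized to 57 uM ketoconazole as full inhibition.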
# [8] = molecular target: Cytochrome P450 3A4 (Homo sapiens) (UniProt P08684); experiment: qHTS Assay for Activators of Cytochrome P450 3A4 (AID 885); further: nearly all actives have a fitted effect of over 65% in size
# Method in brief: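 20nM CYP3A4 + 25uM Luciferin-PPXE (=KM), 200mM KPO4; cpd 10 min RT; NADPH regen, 60 min RT; stop w/ detection buffer, 20 min; luminescence. Normalized to 57 uM ketoconazole.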
# [9] = Confirmation and Secondary Assay for Modulators of Hemoglobin Beta Chain Splicing at IVS2 654 locus (AID 910)
# Method in brief: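 HeLa cells stably carrying EGFP interrupted by mutant beta-globin IVS2-654 intron (CMV-driven) were treated with compound for 2 days at 37C; corrected splicing was scored as total peak GFP intensity per well (488 nm excitation, 500-520 nm emission).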
# [10] = Confirmation and Secondary Assay for Modulators of Hemoglobin Beta Chain Splicing at IVS2 705 locus (AID 930);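 further: HeLa cells stably expressing the EGFP-705 splicing reporter; GFP fluorescence per well restored by corrected splicing of the IVS2-705 intron in EGFP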
# Method in brief: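 Read-out: total peak GFP fluorescence per well (488 nm excitation, 500-520 nm emission) by laser-scanning cytometry. Cells: HeLa EGFP-705 splicing reporter, 2 days compound exposure in Optimem/2% FCS.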
# [11] = qHTS Assay for Lipid Storage Modulators (AID 1519; calls by dose curve); details: Drosophila S3 cells, BODIPY lipid droplet/cell ratio, laser cytometry, cells loaded with oleic acid
# Method in brief: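 Cells seeded at 5,000 per well were treated with compounds over a concentration series and loaded with oleic acid (400 uM, as added). Lipid droplet fluorescence (488 nm excitation, 500-530 nm channel) was read by laser-scanning cytometry and normalized to 20 uM Triacsin C.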
# [12] = molecular target: Calcium and integrin-binding protein 1 (Homo sapiens) (UniProt Q99828); experiment: Primary qHTS for Identification of Calcium Integrin Binding Protein 1 (CIB1) Competitor (AID 1508620);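 further: GST tagged CIB1 binding a fluorescein labelled alphaIIb integrin peptide tracer; top concentration of the series differs between compounds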
# Method in brief: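 Fluorescence polarization competition: CIB1-GST (1 uM final) preincubated with compound 15 min at room temperature, then FITC-labeled alphaIIb peptide (100 nM final) added for another 15 min. Polarization read at Ex 480/Em 540.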
# [13] = Primary qHTS for small molecule stabilizers of the endoplasmic reticulum resident proteome: Secreted ER Calcium Modulated Protein (SERCaMP) assay (AID 1508630)
# Method in brief: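 GLuc-SERCaMP-expressing SH-SY5Y cells, pretreated 16 h with compound, are challenged with thapsigargin to empty ER calcium stores; after 4 h, coelenterazine is added directly to the medium and luminescence is imaged.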
# [14] = molecular target: Lysosomal acid glucosylceramidase (Homo sapiens) (UniProt P04062); experiment: Glucocerebrosidase-p2 (AID 348; in the data active means potency below about 10 µM; further: potency means the concentration at half of the fitted maximal effect); details: purified GBA, blue fluorogenic substrate, 40 min
# Method in brief: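 Compounds titrated from 0.6 nM upwards against 0.2 nM enzyme in pH 5.9 citric acid/KH2PO4, taurocholate, tween-20; blue fluorogenic substrate 80 uM, 40 min room temperature, stopped and read Ex 365/Em 440 for AC50.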
# [15] = molecular target: 3',5'-cyclic-AMP phosphodiesterase 4B (Homo sapiens) (UniProt Q07343); experiment: qHTS Assay for Inhibitors of PDE-IV (AID 607; active means well fitted activation curve with a large enough effect in the main read-out, with a control signal flat, not every such curve was filed as active)
# Method in brief: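 ACTOne HEK293 cells carry a modified cAMP-gated CNG channel and express endogenous PDE4; plated 1000 cells/well, compounds up to 22.9 uM final. Membrane-potential dye fluorescence (ex 535/em 590) was read; parental cells received 10 uM forskolin + 100 uM RO 20-1724.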
# [16] = molecular target: Cytochrome P450 2D6 (Homo sapiens) (UniProt P10635); experiment: qHTS Assay for Inhibitors and Substrates of Cytochrome P450 2D6 (AID 891); further: potency means the concentration at half of the fitted maximal effect; nearly all actives have a fitted effect of over 60% in size
# Method in brief: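 Human CYP2D6 (5 nM) with 30 uM Luciferin-ME EGE (at Km) in 100 mM KPO4, compound preincubated 10 min, then NADPH regeneration system for 60 min at room temperature. Luciferin read by luminescence; normalized to 1.43 uM quinidine.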
# [17] = qHTS profiling for inhibitors of Plasmodium falciparum (3D7) proliferation (AID 743322);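 further: infected erythrocytes exposed to compound for 72 h before lysis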; details: P. falciparum 3D7 proliferation; at 28.7 µM (top of the series)
# Method in brief: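 Erythrocytes infected with P. falciparum (0.3% parasitemia, 2.5% hematocrit) incubated with compounds 72 h at 37 C, 5% CO2. Lysis with saponin/Triton buffer containing SYBR Green I, overnight at room temperature in the dark; DNA fluorescence (485/535 nm) normalised to 0.29 uM artemisinin and DMSO.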
# [18] = qHTS profiling for inhibitors of Plasmodium falciparum (DD2) proliferation (AID 743323; call rule not given here); details: lower = more inhibition; at 28.7 µM (top of the series)
# Method in brief: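 SYBR Green fluorescence (ex 485, em 535 nm) of lysed cultures gives parasite DNA content; wells normalized to artemisinin (0.29 uM) and DMSO controls. Infected red cells: 0.3% parasitemia, 2.5% hematocrit, 72 h, 37 C.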
# [19] = qHTS profiling for inhibitors of Plasmodium falciparum (HB3) proliferation (AID 743324); details: Plasmodium falciparum HB3 blood-stage proliferation; at 28.7 µM (top of the series)
# Method in brief: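 P. falciparum HB3 grown in erythrocytes (0.3% parasitemia, 2.5% hematocrit final) with compound for 72 h at 37 C, 5% CO2. Parasite DNA detected by SYBR Green after saponin/triton lysis overnight; normalized to 0.29 uM artemisinin and DMSO.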
# [20] = molecular target: N-terminal Xaa-Pro-Lys N-methyltransferase 1 (Homo sapiens) (UniProt Q9BV86); experiment: Confirmatory qHTS for Inhibitors of N-terminal methyltransferase 1 (NTMT1): MTaseGlo Assay (AID 1645874); further: nearly all actives have a fitted effect of over 65% in size; further: potency means the concentration at half of the fitted maximal effect;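 on activity change, negative = inhibition: luminescence from SAH made as NTMT1 methylates SPKRIA peptide using SAM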
# Method in brief: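 Luminescent MTase-Glo read-out of SAH. 125 nM NTMT1, 100 uM SAM, 1 uM SPKRIA substrate, 30 min RT reaction after 15 min compound preincubation. Normalized to no-enzyme and DMSO controls; Hill fit.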
# [21] = AP1 Signaling Pathway (AID 357; active means well fitted curve in either direction with a large enough effect, not every such curve was filed as active;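 further: ME-180 reporter cells stimulated with EGF at its EC50 level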); details: ME-180 (cervical carcinoma) AP-1-bla reporter, EGF-induced, beta-lactamase ratio, 5 h; at 7.69 µM (top of the series) unless noted
# Method in brief: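 AP-1-bla ME-180 cells, Opti-MEM + 0.5% dialyzed FBS, plated overnight 37 °C. Cpd titration + EC50 EGF, 5 h 37 °C. CCF4 2.5 h RT; ex 405, em 460/530 ratio → %activity, AC50.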
# [22] = molecular target: Dual specificity protein kinase CLK4 (Homo sapiens) (UniProt Q9HAZ1); experiment: qHTS Assay for Inhibitors of CDC-like Kinase 4 (Kinase-Glo Assay) (AID 1770); further: potency means the concentration at half of the fitted maximal effect; nearly all actives have a fitted effect of over 65% in size
# Method in brief: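 Substrate mix (RS peptide 100 uM, ATP 1 uM) dispensed, compound pinned in, then Clk4 added to 25 nM final. Incubated 4.5 h at RT; Kinase-Glo reagent added, luminescence read after 5 min.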
# [23] = molecular target: Dual specificity protein kinase CLK4 (Homo sapiens) (UniProt Q9HAZ1); experiment: qHTS Assay for Inhibitors of CDC-like Kinase 4 (ADP-Glo Assay) (AID 1771); further: potency means the concentration at half of the fitted maximal effect; nearly all actives have a fitted effect of over 70% in size
# Method in brief: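 25 nM Clk4 with 100 uM RS repeat peptide and 1 uM ATP (final) in buffer with 2 mM MgCl2, 0.5 mM EGTA, 2.5 mM DTT, 0.01% Triton X-100; 1 h at room temperature; ADP-Glo luminescence for ADP formed.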
# [24] = molecular target: Dual specificity protein kinase CLK4 (Homo sapiens) (UniProt Q9HAZ1); experiment: qHTS Assay for Inhibitors of CDC-like Kinase 4 (ADP-FP Assay) (AID 1795); further: potency means the concentration at half of the fitted maximal effect; nearly all actives have a fitted effect of over 60% in size
# Method in brief: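 Clk4 6.25 nM; RS peptide 100 uM; ATP 1 uM; 25 mM Tris pH 7.5, 10 mM MgCl2; 1 h reaction. ADP detected via antibody/orange tracer FP displacement; TG003 positive control.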
# [25] = molecular target: Ubiquitin carboxyl-terminal hydrolase 1 (Homo sapiens) (UniProt O94782); experiment: Inhibitors of USP1/UAF1: Pilot qHTS (AID 504865);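 further: rhodamine fluorescence freed from ubiquitin-rhodamine substrate followed over time; top concentration of the series differs between compounds; nearly all actives have a fitted effect of over 35% in size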
# Method in brief: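 In 50mM HEPES pH 7.8 containing 0.5mM EDTA, 1mM TCEP, 0.1 mg/ml BSA and 0.01% Tween-20, 1nM USP1/UAF1 is exposed to compound for 15 min, then Ub-Rho (150nM final) is added and fluorescence is read over time.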
# [26] = molecular target: Rap guanine nucleotide exchange factor 3 (Homo sapiens) (UniProt O95398); experiment: Confirmatory qHTS for antagonist of cAMP-regulated guanine nucleotide exchange factor 3 (EPAC1) (AID 1645880); further: nearly all actives have a fitted effect of over 55% in size
# Method in brief: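 Nucleotide exchange uses 100 nM EPAC1, 250 nM RAP1B-BODIPY-GDP and 50 uM GDP, with compounds in a concentration-titration series. After 5 min at room temperature, fluorescence (480 nm ex/540 nm em) is read every 5 min for 30 min. Data are normalized to control ATA and DMSO.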
# [27] = molecular target: Rap guanine nucleotide exchange factor 3 (Homo sapiens) (UniProt O95398); experiment: Confirmatory qHTS for agonist of cAMP-regulated guanine nucleotide exchange factor 3 (EPAC1) (AID 1645881);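 further: EPAC1 catalysed release of BODIPY-GDP from Rap1B seen as fluorescence loss; nearly all actives have a fitted effect of over 75% in size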
# [28] = molecular target: Rap guanine nucleotide exchange factor 4 (Homo sapiens) (UniProt Q8WZA2); experiment: Confirmatory qHTS for agonist of cAMP-regulated guanine nucleotide exchange factor 4 (EPAC2) (AID 1645884);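 further: nucleotide exchange releases bodipy-GDP from Rap1 and this lowers its fluorescence; nearly all actives have a fitted effect of over 65% in size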
# [29] = molecular target: Rap guanine nucleotide exchange factor 4 (Homo sapiens) (UniProt Q8WZA2); experiment: Confirmatory qHTS for antagonist of cAMP-regulated guanine nucleotide exchange factor 4 (EPAC2) (AID 1645885); further: nearly all actives have a fitted effect of over 25% in size
# Calcium and integrin-binding protein 1 (Homo sapiens), sequence (Q99828 whole entry, looked up): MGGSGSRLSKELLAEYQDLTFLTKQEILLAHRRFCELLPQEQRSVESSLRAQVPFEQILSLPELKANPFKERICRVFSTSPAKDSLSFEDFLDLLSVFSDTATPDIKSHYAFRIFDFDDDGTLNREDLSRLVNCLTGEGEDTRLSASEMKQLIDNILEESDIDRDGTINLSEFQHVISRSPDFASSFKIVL
# Dual specificity protein kinase CLK4 (Homo sapiens), sequence (Q9HAZ1 whole entry, looked up): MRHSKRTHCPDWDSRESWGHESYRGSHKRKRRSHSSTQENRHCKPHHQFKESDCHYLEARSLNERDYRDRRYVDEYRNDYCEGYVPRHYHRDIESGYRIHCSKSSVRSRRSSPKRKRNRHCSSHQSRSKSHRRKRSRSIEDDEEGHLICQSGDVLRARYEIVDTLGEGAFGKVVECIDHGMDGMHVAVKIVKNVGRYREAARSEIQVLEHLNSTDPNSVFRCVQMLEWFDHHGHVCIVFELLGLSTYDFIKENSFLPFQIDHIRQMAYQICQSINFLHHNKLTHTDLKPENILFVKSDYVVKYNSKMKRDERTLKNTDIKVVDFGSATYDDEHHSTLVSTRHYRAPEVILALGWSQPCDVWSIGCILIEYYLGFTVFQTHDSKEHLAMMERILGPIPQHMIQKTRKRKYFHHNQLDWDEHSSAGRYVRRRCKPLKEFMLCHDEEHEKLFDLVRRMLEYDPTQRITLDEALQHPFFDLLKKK
# Glucocorticoid receptor (Homo sapiens), sequence (P04150 whole entry, looked up, the tested form may be a part): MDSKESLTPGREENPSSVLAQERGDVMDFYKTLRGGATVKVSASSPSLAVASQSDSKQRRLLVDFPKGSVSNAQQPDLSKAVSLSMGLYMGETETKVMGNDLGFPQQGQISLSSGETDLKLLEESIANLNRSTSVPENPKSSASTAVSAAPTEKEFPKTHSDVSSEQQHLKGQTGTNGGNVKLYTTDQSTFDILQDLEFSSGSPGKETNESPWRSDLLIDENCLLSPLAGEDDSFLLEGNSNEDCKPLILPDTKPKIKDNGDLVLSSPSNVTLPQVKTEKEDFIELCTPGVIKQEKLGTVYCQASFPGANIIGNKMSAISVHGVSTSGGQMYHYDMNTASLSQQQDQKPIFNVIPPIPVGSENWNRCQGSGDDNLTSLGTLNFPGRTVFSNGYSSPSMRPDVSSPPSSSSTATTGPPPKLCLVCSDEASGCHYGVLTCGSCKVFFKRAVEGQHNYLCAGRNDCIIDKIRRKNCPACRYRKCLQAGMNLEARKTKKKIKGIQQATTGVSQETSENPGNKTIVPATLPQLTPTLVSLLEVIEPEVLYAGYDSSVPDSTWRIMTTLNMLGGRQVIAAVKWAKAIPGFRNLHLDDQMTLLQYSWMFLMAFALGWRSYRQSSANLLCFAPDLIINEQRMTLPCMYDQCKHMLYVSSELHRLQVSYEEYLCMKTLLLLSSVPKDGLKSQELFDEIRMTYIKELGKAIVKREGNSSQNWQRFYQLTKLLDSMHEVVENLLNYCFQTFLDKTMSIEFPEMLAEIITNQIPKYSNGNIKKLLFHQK
# Cytochrome P450 3A4 (Homo sapiens), sequence (P08684 whole entry, looked up): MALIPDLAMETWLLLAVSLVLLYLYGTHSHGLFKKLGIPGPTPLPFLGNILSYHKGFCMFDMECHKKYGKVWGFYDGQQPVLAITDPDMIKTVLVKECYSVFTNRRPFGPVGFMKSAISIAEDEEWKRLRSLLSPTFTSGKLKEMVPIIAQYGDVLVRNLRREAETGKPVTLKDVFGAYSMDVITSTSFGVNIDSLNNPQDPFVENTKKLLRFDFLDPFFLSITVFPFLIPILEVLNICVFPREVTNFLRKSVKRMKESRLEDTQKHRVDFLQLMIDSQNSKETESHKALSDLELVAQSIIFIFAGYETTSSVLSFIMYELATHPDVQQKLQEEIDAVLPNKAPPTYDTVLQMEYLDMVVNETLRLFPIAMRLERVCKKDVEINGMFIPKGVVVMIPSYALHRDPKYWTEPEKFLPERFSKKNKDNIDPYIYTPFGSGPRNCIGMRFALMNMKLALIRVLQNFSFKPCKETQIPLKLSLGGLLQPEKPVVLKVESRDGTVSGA
# Cytochrome P450 1A2 (Homo sapiens), sequence (P05177 whole entry, looked up): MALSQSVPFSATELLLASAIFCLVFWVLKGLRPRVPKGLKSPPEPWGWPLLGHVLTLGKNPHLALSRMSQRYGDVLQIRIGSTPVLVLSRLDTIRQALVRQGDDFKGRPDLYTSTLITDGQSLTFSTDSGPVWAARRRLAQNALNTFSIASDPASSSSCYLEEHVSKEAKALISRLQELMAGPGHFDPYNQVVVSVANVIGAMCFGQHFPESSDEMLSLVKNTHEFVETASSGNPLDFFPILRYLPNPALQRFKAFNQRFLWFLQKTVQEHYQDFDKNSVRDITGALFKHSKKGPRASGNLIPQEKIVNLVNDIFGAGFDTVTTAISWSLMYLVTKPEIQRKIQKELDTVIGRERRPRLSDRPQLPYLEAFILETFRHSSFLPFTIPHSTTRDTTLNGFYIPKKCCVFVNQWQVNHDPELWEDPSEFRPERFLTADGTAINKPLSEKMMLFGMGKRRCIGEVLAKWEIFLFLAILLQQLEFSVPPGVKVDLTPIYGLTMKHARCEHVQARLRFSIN
# N-terminal Xaa-Pro-Lys N-methyltransferase 1 (Homo sapiens), sequence (Q9BV86 whole entry, looked up): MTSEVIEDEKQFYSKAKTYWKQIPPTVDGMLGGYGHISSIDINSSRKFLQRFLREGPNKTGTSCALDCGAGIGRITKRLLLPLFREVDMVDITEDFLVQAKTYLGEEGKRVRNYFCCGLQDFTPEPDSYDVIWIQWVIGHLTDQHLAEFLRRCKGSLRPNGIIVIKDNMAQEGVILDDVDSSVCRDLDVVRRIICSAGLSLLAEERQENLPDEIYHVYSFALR
# Lysosomal acid glucosylceramidase (Homo sapiens), sequence (P04062 whole entry, looked up): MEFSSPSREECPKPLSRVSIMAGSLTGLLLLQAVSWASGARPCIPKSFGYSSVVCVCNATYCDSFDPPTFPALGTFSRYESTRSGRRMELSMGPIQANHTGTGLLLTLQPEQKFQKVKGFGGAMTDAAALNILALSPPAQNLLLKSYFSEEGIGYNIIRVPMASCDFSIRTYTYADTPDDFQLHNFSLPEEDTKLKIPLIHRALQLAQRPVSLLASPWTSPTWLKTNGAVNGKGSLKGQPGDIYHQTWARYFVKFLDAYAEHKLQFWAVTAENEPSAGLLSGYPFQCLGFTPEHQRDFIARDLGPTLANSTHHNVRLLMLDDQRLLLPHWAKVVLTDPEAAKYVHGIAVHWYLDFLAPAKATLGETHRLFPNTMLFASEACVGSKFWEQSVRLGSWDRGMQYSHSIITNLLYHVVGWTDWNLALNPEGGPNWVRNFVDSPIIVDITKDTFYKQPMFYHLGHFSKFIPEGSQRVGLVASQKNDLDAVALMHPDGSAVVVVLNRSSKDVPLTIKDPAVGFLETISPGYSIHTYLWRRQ
# Rap guanine nucleotide exchange factor 4 (Homo sapiens), sequence (Q8WZA2 whole entry, looked up): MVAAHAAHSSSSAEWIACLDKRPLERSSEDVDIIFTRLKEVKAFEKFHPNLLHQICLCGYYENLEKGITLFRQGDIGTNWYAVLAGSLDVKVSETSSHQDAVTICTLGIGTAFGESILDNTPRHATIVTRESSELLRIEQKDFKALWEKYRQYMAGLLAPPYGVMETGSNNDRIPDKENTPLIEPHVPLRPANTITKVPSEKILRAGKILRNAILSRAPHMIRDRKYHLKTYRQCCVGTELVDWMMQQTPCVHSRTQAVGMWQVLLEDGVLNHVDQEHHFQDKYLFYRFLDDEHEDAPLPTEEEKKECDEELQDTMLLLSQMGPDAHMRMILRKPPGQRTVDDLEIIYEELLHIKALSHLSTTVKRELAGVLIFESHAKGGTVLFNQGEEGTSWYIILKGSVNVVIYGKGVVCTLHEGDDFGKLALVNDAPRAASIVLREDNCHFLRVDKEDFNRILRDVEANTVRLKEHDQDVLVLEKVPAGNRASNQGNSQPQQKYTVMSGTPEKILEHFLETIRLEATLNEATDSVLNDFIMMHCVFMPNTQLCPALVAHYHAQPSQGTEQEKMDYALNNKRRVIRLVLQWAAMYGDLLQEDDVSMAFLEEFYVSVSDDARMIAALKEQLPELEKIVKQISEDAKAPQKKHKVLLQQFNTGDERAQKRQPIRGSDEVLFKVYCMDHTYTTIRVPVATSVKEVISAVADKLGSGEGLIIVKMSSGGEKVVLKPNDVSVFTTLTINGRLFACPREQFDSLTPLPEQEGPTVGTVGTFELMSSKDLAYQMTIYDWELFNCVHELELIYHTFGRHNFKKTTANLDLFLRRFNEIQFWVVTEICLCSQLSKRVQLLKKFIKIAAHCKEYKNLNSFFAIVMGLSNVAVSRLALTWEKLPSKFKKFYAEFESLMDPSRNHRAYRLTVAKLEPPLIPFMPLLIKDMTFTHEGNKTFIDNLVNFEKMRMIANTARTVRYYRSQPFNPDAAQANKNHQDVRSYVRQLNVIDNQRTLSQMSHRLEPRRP
# Cytochrome P450 2D6 (Homo sapiens), sequence (P10635 whole entry, looked up): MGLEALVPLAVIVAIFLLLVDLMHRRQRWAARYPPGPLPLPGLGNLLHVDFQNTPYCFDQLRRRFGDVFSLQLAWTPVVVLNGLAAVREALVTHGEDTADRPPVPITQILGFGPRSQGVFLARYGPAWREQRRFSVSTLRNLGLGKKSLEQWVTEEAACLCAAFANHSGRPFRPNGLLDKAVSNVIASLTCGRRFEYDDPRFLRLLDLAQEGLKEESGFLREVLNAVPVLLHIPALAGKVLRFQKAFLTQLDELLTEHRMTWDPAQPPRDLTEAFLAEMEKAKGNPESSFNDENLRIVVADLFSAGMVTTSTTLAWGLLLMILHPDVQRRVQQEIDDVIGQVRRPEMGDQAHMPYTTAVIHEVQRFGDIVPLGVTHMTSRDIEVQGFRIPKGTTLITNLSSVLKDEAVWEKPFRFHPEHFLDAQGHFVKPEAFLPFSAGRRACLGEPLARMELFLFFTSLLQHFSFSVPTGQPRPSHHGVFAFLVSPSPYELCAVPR
smiles,measurement,setting,value
COc1cccc(-c2ccc3ncnc(NCc4cccs4)c3c2)c1,Potency,[1],0.501 µM (active)
same,"activity change, negative = inhibition",[2],23.9% (inactive)
same,"activity, negative = inhibition",[3],-19.5% (inactive)
same,Potency,[4],> 46 µM (inactive)
same,Potency,[5],> 46 µM (inactive)
same,outcome,[6],inactive
same,Potency,[7],7.94 µM (active)
same,Potency,[8],inactive
same,outcome,[9],inactive
same,outcome,[10],inactive
same,"activity change, negative = inhibition",[11]; at 57.5 µM (top of the series),-9.22% (inactive)
same,max response,[11]; measured here: cell count channel max response,-18.2%
same,max response,[11]; measured here: lipid channel max response,-23.5%
same,Potency,[12],inactive
same,Potency,[13],inactive
Cc1noc(C)c1C(=O)N1CCC2(CCCN(C(c3ccccc3)c3ccccc3)C2)CC1,Potency,[14],> 11.4 µM (inactive)
same,Potency,[1],inactive
same,"activity, negative = inhibition",[3],-11.6% (inactive)
same,Potency,[5],> 46 µM (inactive)
same,outcome,[6],inactive
same,Potency,[15],inactive
same,Potency,[16],2 µM (active)
same,remaining parasite growth % (stronger effect = lower value),[17],18.5%
same,"activity, percent of control",[18],22.6%
same,"remaining proliferation (% of control), lower = more inhibition",[19],10.2%
same,Potency,[12],inactive
same,Potency,[13],inactive
COc1ccc(-c2nnc3n2N=C(c2c(OC)cccc2OC)CS3)cc1OC,Potency,[12],inactive
same,Potency,[20],inactive
CN(Cc1ccco1)c1ncnc2ccc(-c3ccoc3)cc12,Potency,[14],> 11.4 µM (inactive)
same,"activity change, negative = inhibition",[21],-16.7% (inactive)
same,Potency,[1],2.51 µM (active)
same,"activity change, negative = inhibition",[2],-26.3% (inactive)
same,Potency,[4],> 46 µM (inactive)
same,Potency,[5],> 46 µM (inactive)
same,outcome,[6],inactive
same,Potency,[8],inactive
same,Potency,[22],0.112 µM (active)
same,Potency,[23],0.112 µM (active)
same,Potency,[24],0.0501 µM (active)
same,Potency,[25],inactive
same,Potency,[12],inactive
same,Potency,[13],inactive
same,Potency,[26],inactive
same,outcome,[27],inactive
same,outcome,[28],inactive
same,Potency,[29],inactive
Cc1cc(C)nc(NC(=S)N2CCN(c3ncccc3C#N)CC2)c1,Potency,[12],inactive
same,Potency,[20],22.4 µM (active)
Fc1cc(Nc2nc(-c3ccncc3)nc3ccccc23)ccc1-c1ccc2[nH]ncc2c1,Potency,[12],inactive
same,Potency,[20],inactive
Cc1cc2c(s1)c1cnn(Cc3cccc(C)c3F)c(=O)c1n2C,Potency,[12],inactive
same,Potency,[20],inactive
c1cncc(-c2ccc3ncnc(NCc4cccs4)c3c2)c1,Potency,[12],inactive
same,Potency,[20],39.8 µM (active)
